# Source: PubChem BioAssay
# Activity calls are given as the source filed them.
# Key:
# [1] = A549 cell viability effects, profiling panel, calcein-AM fluorescence, 48 h, basal (AID 1162); details: higher = more signal
# [2] = adipocyte viability effects, profiling panel, cell-based, 3T3-L1 adipocytes, calcein-AM fluorescence, 48 h, basal (AID 1163); details: 3T3-L1 adipocytes viability, higher = more signal
# [3] = HepG2 cell viability effects, profiling panel, calcein-AM fluorescence, 48 h, basal (AID 1164); details: higher = more signal
# [4] = MM1S cell viability effects, profiling panel, calcein-AM fluorescence, 48 h, basal (AID 1165); details: higher = more signal;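 note: viability of MM1S multiple myeloma cells under basal unstimulated conditions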
# [5] = basal RPMI8226 viability, no added stimulus, profiling panel, cell-based, calcein-AM fluorescence, 48 h, PK04 Diversity Set (AID 1166); details: RPMI8226 myeloma viability, higher = more signal;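 note: cells grown under basal conditions without added stimulus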
# [6] = basal HepG2 mitochondrial membrane potential changes, profiling panel, cell-based, JC-1 fluorescence, 24 h, 100 nL compound (AID 1167); details: higher = more signal
# [7] = basal 3T3-L1 adipocyte mitochondrial potential changes, profiling panel, cell-based, JC-1 fluorescence, 3T3-L1 adipocytes, 24 h, 100 nL compound (AID 1168); details: JC-1 mitochondrial fluorescence, higher = more signal, called active from +8 up or from −8 down
# [8] = basal RPMI8226 mitochondrial membrane potential changes, profiling panel, cell-based, JC-1 fluorescence, 24 h, 100 nL compound (AID 1169); details: RPMI8226 myeloma, JC-1 mitochondrial potential fluorescence, higher = more signal
# [9] = basal MM1S mitochondrial membrane potential changes, profiling panel, cell-based, JC-1 fluorescence, 24 h, 100 nL compound (AID 1170); details: higher = more signal
# [10] = A549 lung cancer cell viability effects, profiling panel, resazurin fluorescence, 24 h, PK04 Diversity Set (AID 1171); details: higher = more signal, called active from +8 up or from −8 down
# Note: test concentration not given here.
SMILES,z-score [1],z-score [2],z-score [3],z-score [4],z-score [5],z-score [6],z-score [7],z-score [8],z-score [9],z-score [10]
O=C1O[C@H](c2ccccc2)[C@H](c2ccccc2)N2[C@H]1[C@@H](C(=O)N1CCCCCCC1)[C@]1(C(=O)Nc3ccc(C#CCCO)cc31)[C@H]2c1ccc(OCCO)cc1,-0.84,0.162,0.409,-0.276,-0.105,-0.0749,-0.962 (inactive),-0.737,-0.919,1.93 (inactive)
C=C[C@H](C)[C@H](OC(=O)Nc1ccc(SC)cc1)c1ccc(O)c2ccccc12,-0.561,-0.557,-1.51,-2.74,-3.78,-3.16,-0.818 (inactive),-0.939,-1.51,-1.12 (inactive)
CC(C)c1ccc(NN2C(C(O)c3ccccn3)C=CC3C(=O)N(c4ccccc4)C(=O)C32)cc1 (stereo not given),-0.381,-0.696,-0.293,0.741,-0.712,-0.357,-1.17 (inactive),-0.597,-0.729,-0.943 (inactive)
COC(=O)C(CC#Cc1ccc2c(c1)[C@]1(C(=O)N2)[C@H](C(=O)N2CCc3cc(OC)c(OC)cc3C2)[C@H]2C(=O)O[C@H](c3ccccc3)[C@H](c3ccccc3)N2[C@@H]1c1ccc(OCCO)cc1)C(=O)OC,0.968,-0.204,1.63,0.783,0.678,-2.03,0.375 (inactive),-0.678,-1.49,0.21 (inactive)
COCCOC(=O)N1C(=O)[C@@]2(c3cc(C#CCC(C(=O)OC)C(=O)OC)ccc31)[C@H](c1ccc(OCCO)cc1)N1[C@H](c3ccccc3)[C@H](c3ccccc3)OC(=O)[C@H]1[C@@H]2C(N)=O,0.462,0.433,0.322,-2.51,-2.67,-0.0777,1.3 (inactive),-0.72,-0.0535,1.18 (inactive)
COc1ccc([Si](C)(C)[C@@H]2[C@@H](CC(=O)N(CCO)Cc3ccccc3)O[C@]3(C(=O)N(Cc4ccc(N5CCOC5=O)cc4)c4ccccc43)[C@H]2C)cc1,-0.65,0.603,-1.94,-2.35,-4.21,-0.0678,1.19 (inactive),-1.01,-1.29,-1.61 (inactive)
CCOC(=O)C1=CCC(c2cccc(Cl)c2)O1 (stereo not given),-1,0.464,-0.531,-0.488,-1.15,-0.454,-0.627 (inactive),0.96,-0.472,1.16 (inactive)
CCCCC(CC)C(O)C1C=CC2C(=O)NC(=O)C2N1Nc1ccccn1 (stereo not given),0.373,-0.131,1.12,-0.11,0.581,0.0822,-0.506 (inactive),0.713,-0.792,-0.858 (inactive)
COC(=O)[C@@]1(Cc2ccccc2)[C@H]2c3cc(C(=O)N4CCCC4)n(CCO)c3C[C@H]2CN1C(=O)c1ccccc1,-0.258,0.577,0.345,-0.867,0.688,0.844,0.671 (inactive),0.0245,-0.77,-0.103 (inactive)
CC(C)=CCCC(C)=CC(O)C1C=CC2C(=O)N(c3ccccc3)C(=O)C2N1Nc1ccc([N+](=O)[O-])cc1 (stereo not given),-0.498,0.701,-0.0971,-1.2,-0.186,-1.07,-1.44 (inactive),0.417,1.41,-0.214 (inactive)
COC(=O)[C@@]1(Cc2ccccc2)[C@H]2c3cc(C(=O)N(C)C)n(Cc4ccc(O)c(OC)c4)c3C[C@H]2CN1C(=O)c1ccccc1,-0.927,1.68,0.0419,-0.494,-1.26,2.19,-0.485 (inactive),-0.671,-1.47,0.349 (inactive)
CN(C)CCCNC(=O)[C@@]1(Cc2ccccc2I)c2ccccc2C(=O)N(Cc2ccccc2Cl)[C@H]1c1ccc(CO)cc1,-4.22,0.711,-5.11,-3.8,-4.38,-1.9,-0.373 (inactive),-0.935,-2.3,-6.99 (inactive)
C[N+](C)(C)CCCCCCNC(=O)[C@@H]1C[C@@H]2C(=O)NCC(=O)N2[C@@H]1c1ccc(O)cc1,-0.261,-0.166,0.517,-0.0232,0.0324,-1.58,0.251 (inactive),-0.0725,-0.534,0.28 (inactive)
COCCCNC(=O)[C@@]1(Cc2ccccc2CN=[N+]=[N-])N=C(c2ccc(OCCCO)cc2)O[C@H]1c1ccccc1N=[N+]=[N-],-0.121,-0.0406,0.35,-1.34,-3.87,1.36,1.98 (inactive),-1.06,-0.156,-1.47 (inactive)
C=CC[C@]1(C(=O)NCC(O)CO)N=C(c2ccc(OCCCO)cc2)O[C@H]1c1ccccc1N=[N+]=[N-] (stereo not given in full),-0.402,0.864,-0.735,-1.16,0.736,-0.285,0.13 (inactive),-0.49,0.857,0.702 (inactive)
COc1ccc(C(=O)Nc2ccc(CN3C(=O)[C@@]4(O[C@@H](CC(=O)N5Cc6ccccc6C[C@H]5CO)[C@H]([Si](C)(C)c5ccc(OC)cc5)[C@H]4C)c4ccccc43)cc2)cc1,-0.0018,0.844,-0.856,-1.84,-0.881,0.489,0.749 (inactive),-0.957,-1.05,0.143 (inactive)
Cc1ccc(S[C@]2(C(=O)O)CC(=O)N(Cc3ccccc3C(F)(F)F)[C@@H]2c2ccc(CO)cc2)cc1,0.391,-0.208,0.775,-0.804,0.393,0.143,0.998 (inactive),0.171,-0.446,0.142 (inactive)
O=[N+]([O-])c1ccc(C[n+]2ccc(-c3ccc(CO)cc3)cc2)o1,0.0994,0.511,-1.19,0.266,-1.19,-1.48,-0.886 (inactive),0.187,-0.425,-0.335 (inactive)
C=C(CCCC)/C(=C/C[C@H](OC(=O)c1ccncc1)c1ccc(CO)o1)c1cc(C(=O)OC)ccc1OC,-0.705,-0.0954,-0.677,-3.18,-1.04,-0.132,-0.991 (inactive),-0.375,-0.207,-0.401 (inactive)
CC(C)C[C@@H]1NC(=O)[C@@]23C(=O)N[C@@H](Cc4ccccc4)C2[C@H](C)[C@@]2(C)O[C@H]2C3/C=C/C/C=C\CNC(=O)[C@@H]2CCCN2C1=O (stereo not given in full),-0.486,0.0971,-0.809,-0.641,0.219,-0.00843,0.568 (inactive),0.548,-0.491,-0.023 (inactive)
COc1ccccc1CN1C(=O)c2ccccc2[C@@]2(Cc3ccccc3N(C3CC3)C2=O)[C@@H]1c1ccc(CO)cc1,0.0264,0.358,0.43,-1.6,-0.96,-0.774,-0.607 (inactive),0.213,0.361,0.375 (inactive)
C[C@]12C(=O)N(CCCO)[C@@H]3C(=O)N(c4ccc(Cl)cc4)CC=CC31O[C@@H]1/C=C\CCCOC(=O)C12 (stereo not given in full),0.348,0.922,-0.114,0.14,-0.191,-0.665,-1.25 (inactive),-0.0538,1.18,-0.0576 (inactive)
CCCCC(=C=CC[C@H](O)c1ccccc1OCCO)C[C@H](O)c1ccccn1,0.747,-0.547,1.04,0.7,-0.327,0.21,0.589 (inactive),-0.45,-1.14,0.412 (inactive)
NC(=O)NCC#Cc1ccc2c(c1)[C@]1(C(=O)N2)[C@H](c2ccc(OCCO)cc2)N2[C@H](c3ccccc3)[C@H](c3ccccc3)OC(=O)[C@H]2[C@@H]1C(=O)N1CCN(c2ncccn2)CC1,0.947,0.212,0.674,-0.167,0.62,-1.45,0.721 (inactive),-0.726,-0.669,1.1 (inactive)
C[C@]12C(=O)N(CCCCCO)[C@@H]3C(=O)N(c4ccc(Cl)cc4)CC=CC31O[C@@H]1/C=C\CCCOC(=O)C12 (stereo not given in full),-0.237,0.282,0.209,0.355,-0.376,-0.259,-0.175 (inactive),0.109,-0.0571,-0.663 (inactive)
O=C(CS)NCCCCCNC(=O)[C@@H]1C[C@@H]2C(=O)N3CCC[C@H]3C(=O)N2[C@@H]1c1ccc(O)cc1,0.644,-0.239,0.413,-0.96,0.125,-0.264,-0.155 (inactive),-0.282,0.684,-0.284 (inactive)
CCCc1cc2c(n1Cc1ccc(OC)cc1)C(C)C1CN(C(=O)c3ccccc3)C(C)(C(=O)OC)C21 (stereo not given),-0.923,0.431,-0.815,-2.74,-4.66,2.08,-1.82 (inactive),-0.157,-1.61,-0.535 (inactive)
CC(C)(C)OC(=O)CC[C@@]1(C(=O)N2CCCCC2)N=C(c2ccc(OCCCO)cc2)O[C@@H]1c1ccccc1N=[N+]=[N-],0.611,-0.351,0.733,-0.993,-2.16,1.52,3.17 (inactive),-1.1,-0.993,-0.328 (inactive)
CCCNC(=O)[C@@H]1c2ccccc2C(=O)N(CC23CC4CC(CC(C4)C2)C3)[C@H]1c1ccc(CO)cc1,-0.242,0.487,0.275,-0.671,-2.49,1.81,-0.0153 (inactive),-0.236,0.141,0.704 (inactive)
COCCOC(=O)N1C(=O)[C@@]2(c3cc(C#CCNC(N)=O)ccc31)[C@H](c1ccc(OCCO)cc1)N1[C@H](c3ccccc3)[C@H](c3ccccc3)OC(=O)[C@H]1[C@@H]2C(=O)N1CCN(c2ncccn2)CC1,-0.142,0.169,-0.123,-0.216,0.191,-1.76,1 (inactive),0.118,-0.572,1.28 (inactive)
